Laboratory results reported in PubChem BioAssay.
This is one part of the list. Calls of active or inactive are those of the source.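 Rule for the calls, unless noted: active = inhibition above a set limit taken from the earlier primary screen (cut at about 63% in these data); inactive = the rest.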

Assays:
[1] = molecular target: Neuropeptide Y receptor type 2 (Homo sapiens) (UniProt P49146); experiment: NPY-Y2 potentiators or agonists, confirmation, cell-based (AID 1539; in the data active = activation above about 33%); details: cell-based NPY-Y2 potentiator/agonist assay; at 3.6 µM; hits give high values
Chain of Neuropeptide Y receptor type 2 (Homo sapiens) (P49146 whole entry, looked up): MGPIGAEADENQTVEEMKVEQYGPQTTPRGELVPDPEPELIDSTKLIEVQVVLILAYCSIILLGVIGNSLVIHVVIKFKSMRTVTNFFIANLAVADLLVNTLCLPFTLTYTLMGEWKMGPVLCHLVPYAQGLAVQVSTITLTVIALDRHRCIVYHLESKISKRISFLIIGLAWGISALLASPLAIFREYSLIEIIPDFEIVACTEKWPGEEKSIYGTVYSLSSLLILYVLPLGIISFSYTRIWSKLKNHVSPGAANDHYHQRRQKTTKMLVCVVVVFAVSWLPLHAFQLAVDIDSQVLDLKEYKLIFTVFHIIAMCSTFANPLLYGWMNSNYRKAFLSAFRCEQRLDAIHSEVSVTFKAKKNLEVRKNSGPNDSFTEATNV

[2] = molecular target: Neuropeptide Y receptor type 1 (Homo sapiens) (UniProt P25929); experiment: NPY-Y1 potentiators or agonists, counter-screen for NPY-Y2 potentiator project, cell-based, fluorescence (AID 1651; in the data active = activation above about 45%;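 note: cells stimulated with submaximal NPY then isoproterenol with phosphodiesterase inhibitor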); details: Y1 HEK293-CNG cells, membrane potential fluorescence; at 3.6 µM; hits give high values
Chain of Neuropeptide Y receptor type 1 (Homo sapiens) (P25929 whole entry, looked up): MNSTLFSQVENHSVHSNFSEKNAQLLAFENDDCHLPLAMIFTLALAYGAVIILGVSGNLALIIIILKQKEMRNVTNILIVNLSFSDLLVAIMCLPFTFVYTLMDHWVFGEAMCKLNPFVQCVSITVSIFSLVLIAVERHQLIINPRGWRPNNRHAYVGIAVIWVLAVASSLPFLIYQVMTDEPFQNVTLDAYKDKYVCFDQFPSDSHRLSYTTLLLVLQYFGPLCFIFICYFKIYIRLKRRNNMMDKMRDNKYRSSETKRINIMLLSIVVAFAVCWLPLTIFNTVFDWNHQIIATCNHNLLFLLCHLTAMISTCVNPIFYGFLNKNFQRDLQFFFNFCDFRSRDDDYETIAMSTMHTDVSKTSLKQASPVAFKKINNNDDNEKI

[3] = molecular target: Neuropeptide Y receptor type 1 (Homo sapiens) (UniProt P25929); experiment: NPY-Y1 direct agonists, selectivity assay for NPY-Y2 potentiator project, cell-based, fluorescence (AID 1702;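 active = activation above the mean of DMSO-only control wells plus 3 SD, cut at about 18% in these data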;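 note: cells stimulated with 1 µM isoproterenol plus the PDE inhibitor Ro 20-1724; 0% = isoproterenol with DMSO and no NPY and 100% = 40 nM NPY; Y1 agonists lower the membrane potential dye signal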); details: HEK293 Y1-CNGC, membrane potential fluorescence, agonism; at 3.6 µM; hits give high values
[4] = CNGC cAMP sensor activity inhibitors, counter-screen for NPY-Y2 potentiator project, cell-based, HEK293-CNG parental, membrane potential fluorescence (AID 1703;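 active = inhibition above the control-well mean plus 3 SD of those wells, cut at about 22% in these data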;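 note: 0% = DMSO with isoproterenol and 100% = DMSO without isoproterenol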); details: isoproterenol cAMP, at 3.6 µM, hits give high values
[5] = molecular target: Neuropeptide Y receptor type 2 (Homo sapiens) (UniProt P49146); experiment: NPY-Y2 direct agonists, counter-screen for NPY-Y2 potentiator project, cell-based, fluorescence (AID 1710;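 active = activation above the mean of solvent-only control wells plus 3 SD, cut at about 10% in these data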;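 note: cells stimulated by isoproterenol with no NPY added so direct agonism is tested; 0% = DMSO with isoproterenol alone and 100% = NPY at EC100 plus isoproterenol; agonism lowers probe fluorescence through less cAMP and CNG channel opening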); details: HEK293 Y2/CNGC cells, membrane potential fluorescence, agonist mode; at 3.6 µM; hits give high values
[6] = molecular target: Sphingosine 1-phosphate receptor 4 (Homo sapiens) (UniProt O95977); experiment: S1P4 receptor antagonists, human, confirmation, cell-based (AID 1524; in the data active = inhibition above about 30%); details: S1P4-expressing cell line, antagonist mode, reporter read-out; at 4.98 µM; hits give high values
Chain of Sphingosine 1-phosphate receptor 4 (Homo sapiens) (O95977 whole entry, looked up): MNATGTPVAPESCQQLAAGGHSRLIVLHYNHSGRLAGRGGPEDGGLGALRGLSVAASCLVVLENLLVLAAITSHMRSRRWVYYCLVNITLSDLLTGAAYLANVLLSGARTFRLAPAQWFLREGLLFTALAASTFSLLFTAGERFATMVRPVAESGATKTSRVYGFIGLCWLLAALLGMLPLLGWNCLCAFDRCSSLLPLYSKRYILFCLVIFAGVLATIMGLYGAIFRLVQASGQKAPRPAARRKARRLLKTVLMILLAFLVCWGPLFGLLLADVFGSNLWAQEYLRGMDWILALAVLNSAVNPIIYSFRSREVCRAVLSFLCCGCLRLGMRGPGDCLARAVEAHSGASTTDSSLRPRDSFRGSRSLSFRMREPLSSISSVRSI

[7] = molecular target: Sphingosine 1-phosphate receptor 1 (Homo sapiens) (UniProt P21453); experiment: S1P1 receptor antagonists, human, counter-screen for S1P4 antagonist project, cell-based (AID 1564; in the data active = inhibition above about 40%;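 note: receptor stimulated with S1P near its EC80; 0% = agonist stimulated wells and 100% = vehicle only wells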); details: cell-based S1P1 antagonist counterscreen, at 4.98 µM, hits give high values
Chain of Sphingosine 1-phosphate receptor 1 (Homo sapiens) (P21453 whole entry, looked up, the tested form may be a part): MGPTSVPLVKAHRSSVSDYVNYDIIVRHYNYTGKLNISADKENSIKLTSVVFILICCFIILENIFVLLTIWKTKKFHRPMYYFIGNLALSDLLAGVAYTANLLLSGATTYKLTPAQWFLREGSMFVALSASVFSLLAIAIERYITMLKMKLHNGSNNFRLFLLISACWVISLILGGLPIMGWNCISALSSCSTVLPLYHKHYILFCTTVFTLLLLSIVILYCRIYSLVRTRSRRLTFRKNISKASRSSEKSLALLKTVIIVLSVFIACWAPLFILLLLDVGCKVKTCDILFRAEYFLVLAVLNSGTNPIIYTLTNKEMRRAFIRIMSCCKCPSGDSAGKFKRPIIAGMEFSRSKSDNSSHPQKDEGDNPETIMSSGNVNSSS

[8] = molecular target: Nuclear receptor coactivator 3 (Homo sapiens) (UniProt Q9Y6Q9); experiment: SRC3 coactivator transcriptional activity inhibitors, confirmation, cell-based, luminescence, quadruplicate (AID 588792;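 active = mean inhibition over 43.08%, the solvent-only control mean plus 3 SD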;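 note: 0% = DMSO treated cells and 100% = gossypol at 36 µM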); details: HEK293 GAL4-SRC3 luciferase reporter, at 3.6 µM, hits give high values
[9] = test system: transactivating tegument protein VP16 (Human herpesvirus 1), Gal4-VP16 luciferase reporter; experiment: VP16 transactivation inhibitors, counter-screen for SRC3 inhibitor project, cell-based, luminescence, high throughput (AID 588794; in the data active = inhibition above about 30%); details: mammalian cells, VP16-driven luciferase reporter luminescence; at 3.6 µM; hits give high values
[10] = molecular target: Nuclear receptor coactivator 1 (Homo sapiens) (UniProt Q15788); experiment: SRC1 coactivator transcriptional activity inhibitors, confirmation, cell-based, luminescence, quadruplicate (AID 588820;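 active = mean inhibition above 46.68%, the untreated control wells mean plus 3 SD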;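 note: 0% = DMSO wells and 100% = gossypol 36 µM treated wells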); details: HEK293 GAL4-SRC1 luciferase reporter, at 3.6 µM, hits give high values
Chain of Nuclear receptor coactivator 1 (Homo sapiens) (Q15788 whole entry, looked up, the tested form may be a part): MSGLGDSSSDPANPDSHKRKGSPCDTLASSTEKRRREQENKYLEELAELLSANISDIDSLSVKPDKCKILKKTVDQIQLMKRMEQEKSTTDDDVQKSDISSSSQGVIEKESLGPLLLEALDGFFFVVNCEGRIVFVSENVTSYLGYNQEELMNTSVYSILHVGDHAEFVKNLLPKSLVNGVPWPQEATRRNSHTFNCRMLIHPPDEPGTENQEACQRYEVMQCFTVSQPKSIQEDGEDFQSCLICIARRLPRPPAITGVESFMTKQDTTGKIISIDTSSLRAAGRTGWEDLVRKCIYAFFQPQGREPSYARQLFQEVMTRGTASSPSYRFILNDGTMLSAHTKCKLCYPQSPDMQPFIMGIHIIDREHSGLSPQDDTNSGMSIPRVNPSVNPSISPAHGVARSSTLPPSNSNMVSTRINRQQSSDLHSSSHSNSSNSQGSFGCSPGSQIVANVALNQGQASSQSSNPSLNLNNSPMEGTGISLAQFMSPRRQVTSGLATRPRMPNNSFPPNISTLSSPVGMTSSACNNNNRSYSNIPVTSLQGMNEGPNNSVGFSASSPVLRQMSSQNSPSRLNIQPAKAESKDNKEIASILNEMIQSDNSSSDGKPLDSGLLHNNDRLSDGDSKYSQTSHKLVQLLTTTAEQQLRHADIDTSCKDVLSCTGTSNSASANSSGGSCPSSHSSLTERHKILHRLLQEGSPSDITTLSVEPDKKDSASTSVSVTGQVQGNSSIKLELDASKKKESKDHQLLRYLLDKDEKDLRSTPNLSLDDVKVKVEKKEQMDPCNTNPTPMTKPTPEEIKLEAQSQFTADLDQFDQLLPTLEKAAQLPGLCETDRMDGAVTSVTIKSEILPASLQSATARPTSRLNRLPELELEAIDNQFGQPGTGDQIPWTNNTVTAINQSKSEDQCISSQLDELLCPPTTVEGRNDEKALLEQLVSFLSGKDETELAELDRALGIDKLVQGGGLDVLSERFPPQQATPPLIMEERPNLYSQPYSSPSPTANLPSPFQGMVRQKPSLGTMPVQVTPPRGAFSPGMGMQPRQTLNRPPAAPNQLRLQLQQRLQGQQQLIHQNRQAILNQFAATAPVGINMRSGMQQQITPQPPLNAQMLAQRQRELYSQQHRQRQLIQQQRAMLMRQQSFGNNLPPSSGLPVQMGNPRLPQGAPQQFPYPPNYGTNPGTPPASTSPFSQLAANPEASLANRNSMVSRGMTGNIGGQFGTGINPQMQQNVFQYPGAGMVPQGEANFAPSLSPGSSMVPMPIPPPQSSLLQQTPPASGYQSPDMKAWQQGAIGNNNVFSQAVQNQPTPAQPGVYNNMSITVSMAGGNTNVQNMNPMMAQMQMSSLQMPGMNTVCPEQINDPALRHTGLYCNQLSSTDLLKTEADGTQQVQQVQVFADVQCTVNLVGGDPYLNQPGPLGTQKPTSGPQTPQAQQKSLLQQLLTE

[11] = VP16 transactivation inhibitors, counter-screen for SRC1 inhibitor project, cell-based, luminescence, high throughput (AID 588824; in the data active = inhibition above about 25%); details: cell-based VP16 transactivation luciferase luminescence; at 3.6 µM; hits give high values
[12] = molecular target: Receptor-interacting serine/threonine-protein kinase 2 (Homo sapiens) (UniProt O43353); experiment: NOD2-RIPK2 binding disruptors, retest, confirmation, fluorescence, CHO cells, BLA complementation, triplicate (AID 624370;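 active = mean inhibition across replicates above a set limit taken from the earlier primary screen, cut at about 21% in these data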;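 note: 0% = DMSO-only wells and the high end = clavulanate BLA-blocked wells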); details: CCF4 FRET, at 4.98 µM, hits give high values
Chain of Receptor-interacting serine/threonine-protein kinase 2 (Homo sapiens) (O43353 whole entry, looked up): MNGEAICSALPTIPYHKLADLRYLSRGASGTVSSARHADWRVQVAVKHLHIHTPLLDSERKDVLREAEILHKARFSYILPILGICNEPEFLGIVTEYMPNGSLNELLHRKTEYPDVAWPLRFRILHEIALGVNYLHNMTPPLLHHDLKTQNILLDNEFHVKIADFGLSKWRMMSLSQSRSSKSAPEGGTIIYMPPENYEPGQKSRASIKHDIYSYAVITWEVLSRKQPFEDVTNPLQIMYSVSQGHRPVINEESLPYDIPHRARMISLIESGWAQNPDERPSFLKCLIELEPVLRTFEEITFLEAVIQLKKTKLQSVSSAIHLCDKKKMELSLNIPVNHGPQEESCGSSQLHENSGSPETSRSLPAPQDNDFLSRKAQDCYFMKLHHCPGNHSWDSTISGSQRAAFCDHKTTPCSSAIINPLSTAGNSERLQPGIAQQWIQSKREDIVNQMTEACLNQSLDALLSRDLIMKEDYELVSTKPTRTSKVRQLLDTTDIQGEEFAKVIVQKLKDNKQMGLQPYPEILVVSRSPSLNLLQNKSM

[13] = beta-lactamase reporter inhibitors in CHO cells, confirmation, artefact control for NOD2-RIPK2 interaction inhibitor project, cell-based, CHO-K1 CMV-bla, CCF4 FRET, fluorescence (AID 624371;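 active = mean inhibition above the low-control mean inhibition plus three low-control SD, cut at about 11% in these data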;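 note: 0% = DMSO only wells and 100% = clavulanate high control wells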); details: CCF4 FRET ratio, counterscreen, at 4.98 µM, hits give high values
[14] = KLF5 expression inhibitors, confirmation, DLD-1 cells, luminescence (AID 1834); details: DLD-1 KLF5 promoter firefly luciferase reporter, at 4 µM, hits give high values;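 note: 0% = DMSO wells and 100% = LY294002 at 200 µM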
[15] = cytotoxicity in rat IEC-6 cells, cytotoxicity control for KLF5 inhibitor project, cell-based, luminescence, triplicate (AID 1905; in the data active = inhibition above about 23%;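 note: cells exposed to compounds for 48 hours before viability read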); details: IEC-6 rat intestinal cells, viability luminescence; at 4 µM; hits give high values
[16] = molecular target: Galanin receptor type 2 (Homo sapiens) (UniProt O43603); experiment: GALR2 antagonists, retest of hits, confirmation, cell-based (AID 866; in the data active = inhibition above about 27%;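 note: cells stimulated with galanin at about its EC80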); details: GALR2-expressing cells, antagonist mode, at 4 µM, hits give high values
[17] = inhibitors of NFAT-driven beta-lactamase reporter, confirmation, counter-screen for GALR2 antagonist project, CHO NFAT-bla cells, FRET readout (AID 867;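 active = inhibition above the mean inhibition across tested compounds plus 3 SD, cut at about 27% in these data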;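 note: 0% = 500 nM thapsigargin stimulated wells and 100% = unstimulated BSA only wells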); details: thapsigargin-stimulated, at 4.2 µM, hits give high values
[18] = growth loss of phage-infected E. coli expressing H. pylori AddAB, confirmation, AddAB inhibitor project, absorbance, E. coli V3065, T4 phage, triplicate (AID 488942;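 active = mean inhibition above a set limit taken from the earlier primary screen, cut at about 13% in these data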;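 note: higher means less bacterial growth since AddAB block lets phage replicate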); details: OD, at 11.9 µM, hits give high values, T4 phage with gene 2 nonsense mutations
[19] = growth loss of RecBCD+ E. coli with mutant T4 phage, counter-screen for AddAB inhibitor project, absorbance, V66 E. coli (AID 488955;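 active = mean inhibition above the mean of solvent-only control wells plus 3 SD, cut at about 4% in these data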;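 note: optical density read after an 18 h incubation at 37 °C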); details: OD growth, at 11.9 µM, hits give high values
[20] = bacterial viability inhibition counter-screen, confirmation, counter-screen for AddAB inhibitor project, absorbance (AID 488956; in the data active = inhibition above about 25%); details: absorbance (AddAB counterscreen), at 11.9 µM, hits give high values
[21] = molecular target: Photoreceptor-specific nuclear receptor (Homo sapiens) (UniProt Q9Y5X4); experiment: NR2E3 agonist confirmation in cells, cell-based, luminescence, CHO-S two-hybrid (AID 624378;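 active = average inhibition above a cutoff equal to the mean inhibition of all tested compounds plus one SD, cut at about 70% in these data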;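 note: 0% = DMSO in NR2E3 cells and 100% = DMSO in cells lacking NR2E3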); details: CHO-S mammalian two-hybrid NR2E3-NCOR, luciferase luminescence; at 3.98 µM; hits give high values
Chain of Photoreceptor-specific nuclear receptor (Homo sapiens) (Q9Y5X4 whole entry, looked up, the tested form may be a part): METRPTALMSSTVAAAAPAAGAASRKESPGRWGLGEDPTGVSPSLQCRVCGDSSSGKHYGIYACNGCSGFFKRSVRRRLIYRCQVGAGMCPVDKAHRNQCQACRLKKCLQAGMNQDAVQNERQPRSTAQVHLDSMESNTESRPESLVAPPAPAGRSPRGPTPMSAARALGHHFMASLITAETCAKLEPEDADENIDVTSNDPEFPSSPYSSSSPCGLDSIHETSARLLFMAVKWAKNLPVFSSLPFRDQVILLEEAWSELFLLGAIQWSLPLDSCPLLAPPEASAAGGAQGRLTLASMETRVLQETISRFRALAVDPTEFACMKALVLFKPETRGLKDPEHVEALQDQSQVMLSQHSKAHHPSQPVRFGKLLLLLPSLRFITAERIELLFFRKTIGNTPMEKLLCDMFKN

[22] = GAL4-VP16 reporter modulators, confirmation, counter-screen for NR2E3 agonist project, cell-based, luminescence, CHO-S, high throughput (AID 624379;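 active = mean inhibition above a cutoff equal to the average over all tested compounds plus one standard deviation, cut at about 70% in these data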;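 note: 0% = DMSO with VP16-transfected cells and 100% = DMSO with cells lacking VP16; higher means less reporter light so more repression of VP16 activity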); details: CHO-S GAL4-VP16 luciferase reporter, at 3.98 µM, hits give high values
[23] = growth loss of phage-infected RecBCD+ E. coli, confirmation, RecBCD inhibitor project, absorbance, E. coli V66, T4 gene 2 phage (AID 651982;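 active = mean inhibition over triplicates exceeding the hit threshold derived in the original primary screen, cut at about 11% in these data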); details: E. coli V66 + T4 2- phage, growth OD; at 11.9 µM; hits give high values
[24] = E. coli viability inhibition, counter-screen for RecBCD inhibitor project, absorbance, high throughput (AID 651983; in the data active = inhibition above about 20%;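 note: E. coli strain V66 grown with compound alone and no phage infection; 0% = bacteria with DMSO vehicle only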); details: absorbance (OD) growth, at 11.9 µM, hits give high values
[25] = growth loss of phage-infected AddAB-carrying E. coli, confirmation, counter-screen for RecBCD inhibitor project, absorbance, E. coli V3065, T4 phage (AID 651984;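 active = mean inhibition above the solvent-only control wells' mean plus 3 SD, cut at about 22% in these data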;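 note: higher means less bacterial growth from phage killing when AddAB is blocked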); details: E. coli expressing H. pylori AddAB + T4 phage, OD growth; at 11.9 µM; hits give high values; gene 2 mutant T4, recBCD-deleted host
[26] = StAR promoter reporter inhibitors, counter-screen for LRH-1 inverse agonist project, cell-based, luminescence, high throughput (AID 651611; in the data active = inhibition above about 28%); details: StAR promoter luciferase reporter counterscreen, at 3.6 µM, hits give high values
[27] = molecular target: Nuclear receptor subfamily 5 group A member 2 (Homo sapiens) (UniProt O00482); experiment: LRH-1 (NR5A2) inverse agonists, retest, confirmation, cell-based, luminescence (AID 651613; in the data active = inhibition above about 42%;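 note: HEK293T cells co-transfected with LRH-1 and StAR promoter luciferase reporter; 0% = vehicle wells and 100% = parental cells lacking receptor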); details: cell-based LRH-1 luciferase reporter, inverse agonism; at 3.6 µM; hits give high values
Chain of Nuclear receptor subfamily 5 group A member 2 (Homo sapiens) (O00482 whole entry, looked up): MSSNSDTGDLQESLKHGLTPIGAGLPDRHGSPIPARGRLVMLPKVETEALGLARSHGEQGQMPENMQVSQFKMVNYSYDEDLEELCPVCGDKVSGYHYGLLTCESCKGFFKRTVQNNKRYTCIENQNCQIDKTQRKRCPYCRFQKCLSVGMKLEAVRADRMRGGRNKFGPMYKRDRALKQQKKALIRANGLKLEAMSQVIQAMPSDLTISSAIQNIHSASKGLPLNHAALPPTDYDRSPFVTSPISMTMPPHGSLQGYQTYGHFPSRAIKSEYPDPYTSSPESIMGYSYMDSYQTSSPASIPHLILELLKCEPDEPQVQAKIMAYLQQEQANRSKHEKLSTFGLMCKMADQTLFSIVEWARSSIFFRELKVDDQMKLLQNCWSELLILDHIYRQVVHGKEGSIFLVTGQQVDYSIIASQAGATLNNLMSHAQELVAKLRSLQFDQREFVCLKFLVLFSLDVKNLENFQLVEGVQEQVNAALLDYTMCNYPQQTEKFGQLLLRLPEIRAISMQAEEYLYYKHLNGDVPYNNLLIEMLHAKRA

[28] = molecular target: Steroidogenic factor 1 (Homo sapiens) (UniProt Q13285); experiment: SF1 (NR5A1) inverse agonists, counter-screen for LRH-1 inverse agonist project, cell-based, luminescence, high throughput (AID 651614; in the data active = inhibition above about 44%;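 note: cells cotransfected with StAR promoter reporter and SF1 expression vector; 0% = vehicle on cells with receptor and 100% = vehicle on cells lacking receptor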); details: cell-based SF1 luciferase reporter, at 3.6 µM, hits give high values
[29] = VP16 transactivation reporter inhibitors, counter-screen for LRH-1 inverse agonist project, cell-based, luminescence, high throughput (AID 651615; in the data active = inhibition above about 33%); details: Gal4-VP16 luciferase reporter cells, at 3.6 µM, hits give high values
[30] = Gal4-VP16 luciferase reporter inhibitors, counter-screen for COUP-TFII antagonist project, cell-based, luminescence, HEK293 (AID 687007; in the data active = inhibition above about 13%); details: at 8.5 µM, hits give high values
[31] = molecular target: COUP transcription factor 2 (Homo sapiens) (UniProt P24468); experiment: NR2F2 transcriptional activity inhibitors, confirmation, cell-based, luciferase reporter, HEK293, triplicate (AID 687008;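 active = mean inhibition over three repeats above a set limit taken from the earlier primary screen, cut at about 38% in these data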;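 note: 100% = cells given the luciferase reporter alone without the COUP-TF2 vector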); details: HEK293 NGFI-A luciferase reporter, luminescence; at 8.5 µM; hits give high values
Chain of COUP transcription factor 2 (Homo sapiens) (P24468 whole entry, looked up): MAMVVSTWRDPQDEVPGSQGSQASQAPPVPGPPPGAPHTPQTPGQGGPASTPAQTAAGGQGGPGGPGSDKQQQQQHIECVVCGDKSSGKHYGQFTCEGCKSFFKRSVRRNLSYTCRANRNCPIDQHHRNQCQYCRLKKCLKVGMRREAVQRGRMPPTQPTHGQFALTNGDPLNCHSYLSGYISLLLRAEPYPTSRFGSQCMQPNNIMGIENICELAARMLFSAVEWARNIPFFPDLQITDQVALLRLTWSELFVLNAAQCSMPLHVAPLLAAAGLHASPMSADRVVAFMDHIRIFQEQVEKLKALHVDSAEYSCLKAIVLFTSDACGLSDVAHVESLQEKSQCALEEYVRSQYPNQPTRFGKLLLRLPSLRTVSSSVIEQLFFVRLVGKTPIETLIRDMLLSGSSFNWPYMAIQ

[32] = molecular target: Protein phosphatase methylesterase 1 (Homo sapiens) (UniProt Q9Y570); experiment: PME-1 inhibitor activity retest, confirmation, biochemical, fluorescence polarization, FP-Rh probe, triplicate (AID 2171;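 active = inhibition above the hit cutoff set in the earlier primary screen, cut at about 27% in these data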;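 note: 0% = enzyme with DMSO and 100% = wells lacking PME-1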); details: recombinant PME-1, FP-Rh probe fluorescence polarization; at 5.9 µM; hits give high values
[33] = test system: transactivating tegument protein VP16 (Human herpesvirus 1); experiment: VP16 transactivation reporter inhibitors, counter-screen for SRC2 inhibitor project, cell-based, luminescence, single concentration (AID 652007; in the data active = inhibition above about 36%); details: cell-based VP16 transactivation luciferase reporter, at 8.9 µM, hits give high values
[34] = molecular target: Nuclear receptor coactivator 2 (Homo sapiens) (UniProt Q15596); experiment: SRC2 coactivator transcriptional activity inhibitors, confirmation, cell-based, luminescence, HEK293, triplicate (AID 652008;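 active = mean inhibition above 46.5%, the solvent-only control mean plus 3 SD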;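 note: 0% = DMSO-treated cells and 100% = Gossypol at 36 µM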); details: HEK293 GAL4-SRC2 luciferase reporter, at 8.9 µM, hits give high values
[35] = molecular target: Bcl-2-like protein 1 (Homo sapiens) (UniProt Q07817); experiment: Bcl-xL inhibitors blocking Bim BH3 binding, confirmation, counter-screen for MCL1 inhibitor project, biochemical, fluorescence polarization (AID 2166;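 active = inhibition above a cutoff equal to the mean inhibition of all tested compounds plus 3 SD, cut at about 30% in these data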); details: GST-Bcl-xL / FITC-Bim BH3 peptide FP binding; at 10.9 µM; hits give high values
[36] = molecular target: Induced myeloid leukemia cell differentiation protein Mcl-1 (Homo sapiens) (UniProt Q07820); experiment: inhibitors of MCL1 binding to BIM-BH3, confirmation, biochemical, fluorescence polarization, triplicate (AID 2168;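 active = inhibition above the average of all tested compounds plus 3 SD, cut at about 40% in these data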;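 note: 0% = DMSO wells and 100% = unlabeled Bim-BH3 control peptide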); details: GST-MCL1 / FITC-Bim-BH3 fluorescence polarization; at 10.9 µM; hits give high values

CN(Cc1ccccc1)C(=O)CCNC(=O)Cn1cnc2ccccc2c1=O
inactive: activation [1] 11.1% | activation [2] 33.4% | activation [3] 11.4% | inhibition [4] 11.2%
active: activation [5] 18.3%

CNc1ccc(SC#N)cc1
inactive: inhibition [6] 8.17% | inhibition [7] -1.31%

CC(=O)c1ccc2c(c1)OCCOCCOc1ccc(C(C)=O)cc1OCCOCCO2
inactive: activation [1] 19.6% | activation [2] 25.9%
active: activation [3] 36.5% | inhibition [4] 22.4% | activation [5] 26.6%

CC1CC2=C(CC1/C=N/NC(N)=S)C(C)(C)CCC2 (stereo not given)
inactive: inhibition [7] 7.02% | inhibition [10] 32.9%
active: inhibition [6] 67.8% | inhibition [8] 50.9% | inhibition [9] 30.1% | inhibition [11] 33.7%

CC1CC(C)CN(S(=O)(=O)c2cccc(C(=O)N3C(=O)c4cccc(N)c4C3=O)c2)C1 (stereo not given)
inactive: inhibition [7] 8.25%
active: inhibition [6] 32.3% | inhibition [12] 34.1% | inhibition [13] 33.2%

CC(=O)c1ccc(Oc2cc(C)nc(-n3nc(C)cc3C)n2)cc1
active: inhibition [14] 63.5% | inhibition [15] 57.9%

O=C(Nc1ccccc1)c1nnsc1S(=O)(=O)c1ccc(Cl)cc1
inactive: inhibition [7] 37.5% | inhibition [13] 10.3%
active: inhibition [16] 45.8% | inhibition [17] 66.7% | inhibition [6] 116% | inhibition [12] 65.2%

COc1cccc(/C=N/Nc2ncc(C(F)(F)F)cc2Cl)c1O
active: inhibition [14] 99.8% | inhibition [18] 12.9% | inhibition [19] 16.2% | inhibition [21] 83% | inhibition [22] 75.5%
inactive: inhibition [15] 0.75% | inhibition [20] 16.3% | inhibition [23] 7.89% | inhibition [24] 9.3% | inhibition [25] 12.8%

Cc1ccc(CCNC(=O)C2CCN(S(=O)(=O)N3CCCC3)CC2)cc1
inactive: activation [1] -1.21% | activation [2] -6.28% | activation [3] -10.2% | inhibition [4] -4.94% | activation [5] -8.83%

CCNC(=O)CCc1nc(-c2ccc(C(C)(C)C)cc2)no1
active: inhibition [21] 73.5% | inhibition [22] 77.8%
inactive: inhibition [14] 56% | inhibition [15] -2.69%

CCn1c(SCC(=O)Nc2nccs2)nnc1-c1ccncc1
inactive: inhibition [14] 3.83% | inhibition [15] 8.72%

C[C@@H]1C[C@@H]2O[C@H]2/C=C\C=C\C(=O)Cc2c(Cl)c(O)cc(O)c2C(=O)O1
inactive: inhibition [10] -17.6%
active: inhibition [14] 67.1% | inhibition [15] 38% | inhibition [8] 62.2% | inhibition [9] 74.4% | inhibition [11] 72% | inhibition [26] 55.7% | inhibition [27] 68.5% | inhibition [28] 56.9% | inhibition [29] 79.3% | inhibition [30] 64.3% | inhibition [31] 68%

O=C(Nc1sc2c(c1-c1nc3ccccc3[nH]1)CCCC2)C1CC1
inactive: activation [1] 19.1% | activation [2] 30.4% | inhibition [4] 19.9%
active: activation [3] 27.3% | activation [5] 24.5%

COc1ccccc1C1C2=C(COC2=O)Nc2cc3c(cc21)OCO3 (stereo not given)
active: inhibition [14] 88.1% | inhibition [15] 82.9%

COc1ccc(C(=O)Nc2ccccc2C(=O)N/N=C/c2ccc(O)c(OC)c2)cc1
inactive: inhibition [15] 4.51% | inhibition [21] 42.1% | inhibition [22] -33% | inhibition [26] 19% | inhibition [27] -69.7% | inhibition [28] 11.7% | inhibition [29] -41.2% | inhibition [30] 7.03%
active: inhibition [14] 111% | inhibition [32] 28.2% | inhibition [33] 64.8% | inhibition [34] 59.3% | inhibition [31] 75.2%

O=C1C=C(c2ccc(Cl)cc2)C(=O)N1Nc1ccccc1
active: inhibition [6] 119% | inhibition [7] 63% | inhibition [12] 90.3% | inhibition [13] 14.8%

CSc1nc(N(C)NC(=O)c2cccc(C)c2)c2ccccc2n1
active: inhibition [14] 88.7% | inhibition [15] 73.4%

COc1ccc2nc(NC(=O)NC3CCCCC3)sc2c1
active: activation [1] 40.8% | activation [2] 66.1% | activation [3] 72.5% | inhibition [4] 56.1% | activation [5] 53.9%

CN(C)c1ccc(CNC2C3CC4CC(C3)CC2C4)cc1 (stereo not given)
inactive: activation [1] 7.01% | activation [2] -7.77% | activation [3] -11.2% | inhibition [4] 5.13% | activation [5] -2.65%

COc1cc(NC(=O)c2ccccc2NS(=O)(=O)c2ccc(Cl)s2)cc(OC)c1
inactive: activation [1] 0.49% | activation [2] -30.1% | activation [3] -29% | inhibition [4] -9.95% | activation [5] -3.82%
active: inhibition [21] 99.6% | inhibition [22] 90.3%

Cc1ccc(/C=N/NC(=O)COc2ccccc2-c2ccccc2)cc1
inactive: inhibition [35] -0.45% | inhibition [36] -3.63%
active: inhibition [14] 85.4% | inhibition [15] 74.2%
